Shown are actives, neighbours in structure and some others; about 19% of the full set was active somewhere.
TDP1 cell noCPT = qHTS for Inhibitors of human tyrosyl-DNA phosphodiesterase 1 (TDP1): qHTS in cells in absence of CPT | Potency, µM (top dose mostly 46.2 µM), usual class: inhibitors | actives 15% (n = 420,000) | DT40 Tdp1-/- hTDP1 cells, no CPT, ATP luminescence, 48 h; further: nearly all actives have a fitted effect of over 55% in size
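Seeded 400 DT40-hTDP1 cells/well (vehicle DMSO, no 20 nM CPT); pinned compounds; ≥48 hr at 37 °C; CellTiter-Glo luminescence as viability measure.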
DT40 TDP1 CPT = growth inhibition of DT40 Tdp1-/-;hTDP1 cells with camptothecin (screen for TDP1 inhibitors) | actives 12% (n = 420,000) | Potency, µM (highest dose often 46.2 µM), actives largely listed as inhibitors | chicken DT40 Tdp1-/-;hTDP1 cells + 20 nM CPT, ATP luminescence, 48 h; further: nearly all actives have a fitted effect of over 55% in size
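Chicken DT40 Tdp1-/- cells stably complemented with human TDP1 were seeded at 400 cells/well in medium containing 20 nM camptothecin, exposed to pin-transferred compounds, and grown at 37 °C for at least 48 hr. Viability was read as ATP luminescence.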
ELG1 DNA repair = blocks ELG1-dependent DNA repair in HEK293T cells | HEK293T ELG1-luciferase reporter, luminescence, 16 h; DNA damage induced by 5-fluorouridine | Potency, µM (highest dose often 46.1 µM), actives largely listed as inhibitors | actives 2.3% (n = 330,000); further: nearly all actives have a fitted effect of over 55% in size
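5-Fluorouridine DNA damage + compound/DMSO, 2,000 cells/well, 16 h, 37 °C/5% CO2. ONE-Glo, 30 min RT, luminescence. Readout = decrease in reporter signal.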
TDP1 inh = inhibitors of human tyrosyl-DNA phosphodiesterase TDP1. Potency, µM (top dose mostly 130 µM), usual class: inhibitors. recombinant TDP1, AlphaScreen DNA substrate cleavage. Q9NUW8. actives 0.28% (n = 350,000); further: nearly all actives have a fitted effect of over 40% in size
Target sequence (Q9NUW8 whole entry, looked up): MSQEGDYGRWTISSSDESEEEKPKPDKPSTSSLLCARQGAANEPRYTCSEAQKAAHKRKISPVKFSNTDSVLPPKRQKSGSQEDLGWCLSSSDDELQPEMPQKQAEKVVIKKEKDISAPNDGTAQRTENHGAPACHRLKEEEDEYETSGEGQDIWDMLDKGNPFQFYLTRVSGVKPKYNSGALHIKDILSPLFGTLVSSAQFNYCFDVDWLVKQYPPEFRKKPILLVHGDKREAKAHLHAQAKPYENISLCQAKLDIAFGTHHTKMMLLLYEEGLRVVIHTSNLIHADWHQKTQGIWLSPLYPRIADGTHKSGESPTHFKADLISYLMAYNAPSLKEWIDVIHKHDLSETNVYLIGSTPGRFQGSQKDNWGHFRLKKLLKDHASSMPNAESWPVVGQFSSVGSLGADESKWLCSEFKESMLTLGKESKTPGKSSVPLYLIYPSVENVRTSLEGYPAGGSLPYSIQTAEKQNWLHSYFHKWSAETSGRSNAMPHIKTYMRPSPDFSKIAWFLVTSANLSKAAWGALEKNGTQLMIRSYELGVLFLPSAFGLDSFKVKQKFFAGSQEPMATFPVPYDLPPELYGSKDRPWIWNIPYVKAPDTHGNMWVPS
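Enzyme-compound mixtures sat 15 min at room temperature, followed by a 5 min reaction with 15 nM final substrate and 10 min with AlphaScreen beads. Recombinant human Tdp1 was used at 1 nM final.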
IL1B secr inh = blocks inflammasome-driven IL-1 beta release; THP-1 LPS/ATP IL-1B secretion, AlphaLISA, 16 h; stronger effect = lower value; activity change, % at 57.5 µM; actives 4.7% (n = 360,000); AID 743279; in the data active means activity change below about -50%; inconclusive means mostly about -30% to -49%
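Secreted IL-1B measured by AlphaLISA bead assay after 16 h compound exposure of THP-1 cells; compounds (final up to 57.5 uM) added 1 h before LPS (250 ng/mL) and ATP (1.25 mM) stimulation; lower signal means less secretion.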
Giardia killer = Giardia lamblia killing | Giardia lamblia trophozoite viability | activity change, % at 7.66 µM, hits read low | actives 0.15% (n = 340,000); in the data active means activity change below about -80%; inconclusive means between about -30% and that limit;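 further: parasites exposed to compound for two days anaerobically before the ATP read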
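Viability, read as ATP luminescence: trophozoites at 100 cells/well, compound added, 48 hrs anaerobic at 37 deg C, then 15-30 min room-temperature development before reading.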
Numbers stand for hits; . = inactive; ? = inconclusive; / = no result shown; ! = a repeat was not active; [ ] = remark or other dose. Unless noted, the call rests on the fitted dose curve; in most records, active means well fitted curve in the direction sought with a large enough effect; inconclusive means small, poorly fitted or top-dose-only effect, or another doubt; inactive means no such curve, though single readings can be large; an effect the other way counts as inactive or inconclusive.

SMILES	TDP1 cell noCPT	DT40 TDP1 CPT	ELG1 DNA repair	TDP1 inh	IL1B secr inh	Giardia killer
COc1ccc(NS(=O)(=O)c2cc(C(=O)N3CCN(C/C=C/c4ccccc4)CC3)ccc2C)cc1	?	?	?	.	?	.
CCCN1CNc2c(c(=O)[nH]c(=S)n2CCC)C1	.	.	/	.	/	.
Cc1cccc2sc(NNC(=O)c3ccc(S(=O)(=O)N4CCc5ccccc5C4)cc3)nc12	2.3µM	2.6µM	.	.	.	.
CN(C)S(=O)(=O)Oc1cccc(C(=O)Nc2ccc([N+](=O)[O-])cc2)c1	8.2µM	?	?	.	.	.
O=c1[nH]n(Cc2ccccc2)c(=O)c2ccccc12	8.9µM	?	?	.	.	.
Cc1cccc(OCc2n[nH]c(=S)n2Cc2ccccc2)c1	.	.	.	.	.	.
Cc1ccccc1Cn1c(C)nc2ccccc21	5.8µM	?	.	/	.	.
CC(C)c1ccc(N2C(=O)N(Cc3cccc([N+](=O)[O-])c3)c3ccccc3S2(=O)=O)cc1	?	?	/	.	/	/
CC(C)(C)[C@@H]1C=C(C(=O)N2CCN(Cc3ccccc3)CC2)O[C@H](OCc2ccc(CO)cc2)C1	?	13µM	.	.	.	.
CCOc1ccc(S(=O)(=O)Nc2cccc(-c3ccc(N4CCCC4)nn3)c2)cc1	?	7.3µM	/	.	/	/
CC(C)(C)OC(=O)CC(S(=O)(=O)c1ccccc1)S(=O)(=O)c1ccccc1	0.92µM	1.3µM	/	/	-51	/
O=C1c2ccccc2C(c2nnnn2-c2ccc3c(c2)OCCO3)N1Cc1ccco1 (stereo not given)	?	?	/	/	.	/
O=C(CN1CCN(c2ccccn2)CC1)Nc1ccc(F)c(F)c1	.	.	.	/	.	.
CC(=C/c1ccccc1)/C=N/NC(=O)c1nnn(-c2nonc2N)c1CN1CCC(C)CC1	18µM	?	?	.	.	.
COc1ccc(/C=C/C(=O)OCC(=O)NCCC2=CCCCC2)cc1S(=O)(=O)N1CCOCC1	.	.	.	.	.	.
CCOC(=O)C1CCN(C(=O)c2ccc3c(c2)NC(=O)/C(=C\c2cccc(C)c2)S3)CC1	18µM	?	15µM	.	.	.
C[n+]1cnc(-c2ccccc2)cc1-c1ccccc1	.	.	.	.	.	.
CSCC(O)Cn1ncc2ccccc2c1=O (stereo not given)	.	.	?	.	.	.
Cc1ccc(-c2nnc(SCC(=O)N/N=C/c3ccccc3C(=O)O)n2-c2ccc(C)cc2)cc1	.	.	?	.	.	.
O=C(/C=C\c1cccs1)N1CCN(Cc2ccc3c(c2)OCO3)CC1	.	.	.	.	.	.
Cc1ccc(NC=C(S(=O)(=O)c2ccccc2)S(=O)(=O)c2ccccc2)c(C)c1	21µM	?	.	.	.	.
O=C(NCc1ccccc1)N1CCN(c2ccc(F)cc2)CC1	15µM	18µM	.	.	.	.
COc1ccc(-c2nc3cnc(N4CCNCC4)nc3n(Cc3cccc(OC)c3)c2=O)cc1	4.61µM	6.51µM	/	/	/	/
CCn1nnc(NC(=O)c2ccc([N+](=O)[O-])o2)n1	?	?	?	.	-78	-103
O=C(NOCC1CC1)c1ccc(F)c(F)c1Nc1ccc(I)cc1Cl	15µM	?	/	/	/	/
SMILES	TDP1 cell noCPT	DT40 TDP1 CPT	ELG1 DNA repair	TDP1 inh	IL1B secr inh	Giardia killer
COc1cccc(OCc2nc3ncc(Br)cc3[nH]2)c1	2.91µM	4.11µM	?	.	.	.
CCOC(=O)C(C(=O)N(C)C)c1ncc(C(F)(F)F)cc1Cl (stereo not given)	.	.	.	.	.	.
c1ccc(CCc2nc3ccccc3[nH]2)cc1	?	.	?	.	.	.
CCCC(=O)Oc1ccc(C2NC(=O)c3ccccc3O2)cc1OC (stereo not given)	.	.	.	/	.	.
CCn1cc(S(=O)(=O)c2ccc(Cl)cc2)c(=O)c2cc(F)c(N3CCOCC3)cc21	16µM	26µM	/	.	/	/
CC(C)(C)n1nc2c(c1NC(=O)c1ccc(F)c(F)c1)CS(=O)(=O)C2	16.4µM	.	.	.	.	.
O=C(Nc1ccc(S(=O)(=O)N2CCOCC2)cc1)c1ccco1	?	.	.	.	.	.
C/C=C/c1ccc(OCCCCOc2ccc(OC)cc2)c(OC)c1	.	.	.	.	.	.
CC(C)c1cccc2nc3c(c([Si](C)(C)C(C)(C)C)c12)Cn1c-3cccc1=O	/	/	/	.	/	/
Cc1ccc(-c2nnc(-c3cccc4ccccc34)o2)cc1	20.6µM	16.4µM	/	/	.	.
O=C(NNC1=C(C(=O)C(F)(F)F)CCC1)c1ccc(Br)cc1	16µM	?	?	.	.	.
COc1ccc(C(CNC(=O)CCNC(=O)c2ccccc2Cl)N2CCCC2)cc1 (stereo not given)	.	.	.	.	.	.
COc1ccc(C(=O)N(Cc2ccccc2)Cc2ccccc2)c(O)c1	/	/	/	.	/	/
Cc1c(C(=O)NCCS(=O)(=O)N2CCN(c3ccccc3F)CC2)cccc1[N+](=O)[O-]	21µM	?	15µM	.	.	.
Cn1c(=O)oc2cc(S(=O)(=O)NCCCN3CCCC3=O)ccc21	.	.	.	.	.	.
Cc1nn(-c2ccccc2)c(C)c1/C=N/NC(=O)CSc1nnc(-c2ccccc2)n1-c1ccc(Cl)cc1	25.9µM	?	?	.	?	.
COC(=O)c1ccccc1NC(=O)COC(=O)/C=C/c1cccs1	.	.	.	.	.	.
COc1cc(NC(=O)c2ccco2)ccc1NC(=O)C(C)C	.	.	.	.	.	.
O=S(=O)(c1ccccc1)N1CCC2(CCN(c3ccncc3)CC2)CC1	13µM	12µM	/	/	/	/
O=C(CSCc1cnn(-c2ccccc2)c1-n1cccc1)Nc1ccc(F)cc1F	18µM	?	/	.	/	/
CC(=O)Nc1ccc(S(=O)(=O)NCCC(=O)Nc2ccc(C)c(F)c2)cc1	.	.	.	.	.	.
CCCc1nc2ccccc2n1Cc1ccccc1OC	?	.	?	.	.	.
CCOc1ccccc1NC(=O)Cn1cnc2c1c(=O)n(C)c(=O)n2C	.	?	/	.[12.3 µM]	/	/
CCc1ccc2occ(CC(=O)Nc3ccc(C)c(C)c3)c2c1	13µM	?	/	.	/	/

Assay outcomes (PubChem BioAssay)
